Records with an inconclusive call do not appear. Activity calls are given as the source filed them. Unless noted, the call rests on the fitted dose curve; in most records, active means well fitted curve in the direction sought with a large enough effect in the repeat runs; inconclusive means weak or mixed curves; inactive means no such curve, though single readings can be large; an effect the other way counts as inactive or inconclusive.
Key:
[1] = qHTS assay to identify small molecule agonists of the hypoxia (HIF-1) signaling pathway (AID 1224846; active means well fitted activation curve with a large enough effect in the signal ratio in the repeat runs, not every such curve was filed as active; the % refers to the signal ratio)
Procedure, shortened: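 In ME-180 cells bearing an HRE-bla construct, 17 h treatment with DMSO-dissolved compounds at 37C was followed by CCF4-AM loading to quantify reporter induction.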

[2] = qHTS assay to identify small molecule agonists of H2AX - cell viability counter screen (AID 1224847; calls by dose curve;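 further: wild-type CHO-K1 cells; top concentration of the series differs between compounds; nearly all actives have a fitted effect of over 30% in size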)
Procedure, shortened: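 CHO-K1 cells plated overnight at 37C, then exposed 3 h at 37C to compounds at 15 concentrations (0.76% DMSO final). Viability by CellTiter-Glo luminescence after 30 min at room temperature.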

[3] = qHTS RealTime-Glo MT Cell Viability Assay in HepG2 cells - 24 hour (AID 1224867); further: nearly all actives have a fitted effect of over 50% in size
Procedure, shortened: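 HepG2 suspension premixed with RealTime-Glo reagents is plated at 600 cells per well and left 5 h at 37 C/5% CO2. Compounds in DMSO then go in, and bioluminescence reflecting viable cell number is recorded over 40 h.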

[4] = qHTS RealTime-Glo MT Cell Viability Assay in HEK293 cells - 32 hour (AID 1224868); further: top concentration of the series differs between compounds; nearly all actives have a fitted effect of over 50% in size
Procedure, shortened: (§1)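 Reads taken at 0, 8, 16, 24, 32 and 40 h from the same wells. HEK293 cells (600/well) carried RealTime-Glo reagents from seeding, with compound added after a 5 h settle at 37 C.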

[5] = A CellTox Green Cytotoxicity Assay to monitor cytotoxicity in HEK293 cells - 0 hour (AID 1224869); further: nearly all actives have a fitted effect of over 50% in size
Procedure, shortened: (§2)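 Homogeneous no-lysis format: HEK293 cell suspension mixed with CellTox Green reagent, seeded, incubated 5 h at 37 C/5% CO2, then dosed by pintool with compound in DMSO.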

[6] = qHTS RealTime-Glo MT Cell Viability Assay in HepG2 cells - 40 hour (AID 1224870); further: nearly all actives have a fitted effect of over 50% in size
Procedure, shortened: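 HepG2 cells (600/well) mixed with RealTime-Glo MT reagent, settled 5 h at 37 C/5% CO2 before compound addition. Nonlytic NanoLuc luminescence from viable-cell prosubstrate reduction read repeatedly during 40 h treatment at 37 C.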

[7] = A CellTox Green Cytotoxicity Assay to monitor cytotoxicity in HEK293 cells - 40 hour (AID 1224871); further: nearly all actives have a fitted effect of over 45% in size
Procedure, shortened: as §2

[8] = qHTS RealTime-Glo MT Cell Viability Assay in HEK293 cells - 16 hour (AID 1224872)
Procedure, shortened: as §1

[9] = qHTS assay to identify small molecule agonists of the estrogen related receptor (ERR) signaling pathway from Tox21 library (AID 1224849; calls by dose curve; further: nearly all actives have a fitted effect of over 15% in size); conditions: ERR reporter cell line, ONE-Glo luciferase, 18 h; at 92.4 µM (top of the series) unless noted
Procedure, shortened: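 Reporter cells (ERR, NTP source) treated with Tox21 10K compounds 18 h, 37 C. Readout: ONE-Glo luminescence, 30 min RT.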
On the % scale 0 is the no-effect control and ±100 the full control effect.

Cc1cc(=O)[nH]c(=O)[nH]1
inactive: outcome [1] | Potency [2] | Potency [3] | Potency [4] | Potency [5] | Potency [6] | Potency [7] | Potency [8]

C/C=C/C(=O)C1=C(C)CCCC1(C)C
inactive: outcome [1] | Potency [2] | activity change, positive = activation [9] -5.63% | Potency [3] | Potency [5] | Potency [6] | Potency [8]

CCCCCCCC(C)=O
inactive: outcome [1] | Potency [2] | Potency [3] | Potency [4] | Potency [5] | Potency [6] | Potency [7] | Potency [8]

CCc1ccc(C)nc1
inactive: outcome [1] | Potency [2] | Potency [3] | Potency [4] | Potency [5] | Potency [6] | Potency [7] | Potency [8]

CC1CCCCC1
inactive: outcome [1] | Potency [2] | Potency [3] | Potency [4] | Potency [5] | Potency [6] | Potency [7] | Potency [8]

CCC(C)c1ccccc1 (stereo not drawn)
inactive: outcome [1] | Potency [2] | Potency [3] | Potency [4] | Potency [5] | Potency [6] | Potency [7] | Potency [8]

C/C=C/CO
inactive: outcome [1] | Potency [2] | Potency [3] | Potency [4] | Potency [5] | Potency [6] | Potency [7] | Potency [8]

COC(=O)CC#N
inactive: outcome [1] | Potency [2] | Potency [3] | Potency [4] | Potency [5] | Potency [6] | Potency [7] | Potency [8]

CC(C)=CCCC(C)CCOC(=O)C(C)C (stereo not drawn)
inactive: outcome [1] | Potency [2] | Potency [3] | Potency [4] | Potency [5] | Potency [6] | Potency [7] | Potency [8]

Cc1cccc(C)n1
inactive: outcome [1] | Potency [2] | Potency [3] | Potency [4] | Potency [5] | Potency [6] | Potency [7] | Potency [8]

O=CC1CC1
inactive: outcome [1] | Potency [2] | Potency [3] | Potency [4] | Potency [5] | Potency [6] | Potency [7] | Potency [8]

CCCCCCS
inactive: outcome [1] | Potency [2] | Potency [3] | Potency [4] | Potency [5] | Potency [6] | Potency [7] | Potency [8]

CCCC(C)CCC(C)=O (stereo not drawn)
inactive: outcome [1] | Potency [2] | Potency [3] | Potency [4] | Potency [5] | Potency [6] | Potency [7] | Potency [8]

— PubChem BioAssay (Tox21)
